Common to all, as to format: functional
For experiment [1], the target named is Solute carrier family 2, facilitated glucose transporter member 1 (Homo sapiens) (UniProt P11166). In words: ST_JUDE_LEISH: Cytotoxicity at 2uM final concentration against transgenic Leishmania Mexicana promastigotes LmGLUT1 that are glucose transport deficient and complemented with the human glucose transporter GLUT1. Activity is measured by DNA content using SYBR green in vitro.

The target in experiment [2] is Hexose transporter 1 (Plasmodium falciparum) (UniProt O97467). In words: ST_JUDE_LEISH: Cytotoxicity at 2uM final concentration against transgenic Leishmania Mexicana promastigotes LmPfHT that are glucose transport deficient and complemented with the Plasmodium falciparum hexose transporter. Activity is measured by DNA content using SYBR green in vitro.
In experiment [3] the target is Glucose transporter (Leishmania mexicana) (UniProt O61059). The experiment can be described thus: ST_JUDE_LEISH: Cytotoxicity at 2uM final concentration against transgenic Leishmania Mexicana promastigotes LmGT2 that are glucose transport deficient and complemented with the L. Mexicana glucose transporter 2. Activity is measured by DNA content using SYBR green in vitro.

Chain of Solute carrier family 2, facilitated glucose transporter member 1 (Homo sapiens) (P11166 whole entry): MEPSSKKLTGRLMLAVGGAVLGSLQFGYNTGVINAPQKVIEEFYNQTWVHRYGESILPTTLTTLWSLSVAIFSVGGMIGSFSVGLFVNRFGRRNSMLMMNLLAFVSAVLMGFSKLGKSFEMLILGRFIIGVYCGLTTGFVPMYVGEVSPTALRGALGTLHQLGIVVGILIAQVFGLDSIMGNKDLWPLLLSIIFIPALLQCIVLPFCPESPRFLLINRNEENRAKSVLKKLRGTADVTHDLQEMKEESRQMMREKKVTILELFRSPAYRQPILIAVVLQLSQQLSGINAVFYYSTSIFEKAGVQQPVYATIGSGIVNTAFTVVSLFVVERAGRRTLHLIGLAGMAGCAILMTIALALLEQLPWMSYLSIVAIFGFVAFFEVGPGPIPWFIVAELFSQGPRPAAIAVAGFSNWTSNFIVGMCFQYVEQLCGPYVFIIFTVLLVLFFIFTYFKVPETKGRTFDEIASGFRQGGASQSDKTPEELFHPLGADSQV

On to `COc1cc(CN/C(=N/c2ccc(-c3ccccc3)cc2)Nc2ccc(C#N)cc2O)cc(OC)c1`, for which the inhibition – broadly, the relative decrease from the control value, in per cent – worked out at 1.7% in experiment [1], 0.59% in experiment [2] and 0.77% in experiment [3].

As for `CCN1CCC(N(Cc2ccc(-c3ccc(C(F)(F)F)cc3)cc2)C(=O)Cn2c(CCc3cccc(F)c3F)cc(=O)c3cn(C)nc32)CC1`, the inhibition was -2.3% in experiment [1], 1.08% in experiment [2] and 0.21% in experiment [3].

As for `CNCCNCc1cccc(-c2ccc(-c3nc4cc(C(F)(F)F)ccc4[nH]3)cc2)c1`, the values for the inhibition in experiment [1], in experiment [2] and in experiment [3] were 0.41%, 2.51% and 2.03%, respectively.

For the compound `COc1c(C2CCN(CCN3CCC(NC(=O)c4ccc(-c5ccc(C(F)(F)F)cc5)cc4)CC3)CC2)ccc2c1CCCC2`, the inhibition was 0.78% in experiment [1], 1.26% in experiment [2] and 0.67% in experiment [3].

As for `CC(C)Cn1cc(C2CCN(CCN3CCC(CNC(=O)c4ccc(NC(=O)c5cc(Cl)cc(Cl)c5)cc4)CC3)CC2)c2ccccc21`, the inhibition in experiment [1] was 1.27%; in experiment [2] it was 4.22%; in experiment [3], 1.97%.

On to `CN1CCN(c2cccc(-c3nnc(-c4ccc(OCC(=O)NCc5ccc(C(F)(F)F)cc5)c([N+](=O)[O-])c4)o3)c2)CC1`, for which the inhibition in experiment [1] is 3.75%; in experiment [2], 3.68%; in experiment [3], -0.17%.

In the case of `O=C(NCc1cccc(F)c1)Nc1cccc(-c2cccc(-c3nc4cc(C(F)(F)F)ccc4[nH]3)c2)c1`, the inhibition in experiment [1] was 0.12%; in experiment [2], 2.8%; in experiment [3], -2.1%.

Take `Oc1ccc(CCNc2nc(NCc3cccc(-c4cc(C(F)(F)F)ccc4Cl)c3)nc(N3CCNCC3)n2)cc1`: the inhibition in experiment [1] came out at 2.86%; in experiment [2], 1.88%; in experiment [3], 2.82%.

Turning to `COc1cc(-c2cnc(N)c(-c3nc4ccccc4[nH]3)c2)cc(OC)c1OC`, the inhibition came out at 5.26% in experiment [1], 9.19% in experiment [2] and 1.47% in experiment [3].

For `O=C(NCCCCN1CCC(c2cccc3ccccc23)CC1)c1ccc(NC(=O)c2ccc(Cl)cc2)cc1`, the inhibition in experiment [1] was determined as 1.07%; in experiment [2], 0.25%; in experiment [3] it was 0.68%.

Consider `O=C(NC1CC1)c1ccc(N2CCC(Oc3ccc(F)cc3)CC2)nc1`, for which the inhibition in experiment [1] was 2.46%; in experiment [2] it was 1.1%; in experiment [3], 1.42%.

Turning to `Cc1cc(-c2ccc(NC(=O)N3CCc4cc(Br)c(N5CCN(C)CC5)cc43)cc2)ccc1C#N`, the inhibition in experiment [1] is 11.9%; in experiment [2], 18.9%; in experiment [3] it was 8.55%.

With `O=C(Nc1ccc(OC2CCN(Cc3ccccc3)C2)c(Cl)c1)c1ccco1` (stereo not given), the inhibition is 5.7% in experiment [1], 6.46% in experiment [2] and 4.97% in experiment [3].

Consider `Cc1ccc(N2CCN(CCCCNC(=O)c3ccc(NC(=O)c4ccc(Cl)cc4)cc3)CC2)c(C)c1`, for which the figures for the inhibition in experiment [1], in experiment [2] and in experiment [3] were 3.93%, 5.9% and 2.64%, respectively.

`CC[C@H](NC(=O)c1c(CC2CCN(CC(C)=O)CC2)c(-c2ccccc2)nc2ccccc12)c1ccccc1`: the inhibition in experiment [1] came to 2.8%; in experiment [2], 3.28%; in experiment [3] it was 0.03%.

With `Cc1ccc(-c2ccc3c(c2)C=C(C(=O)NCC2CCN(CC4CCN(C(=O)/C=C/c5ccc(Cl)c(Cl)c5)CC4)CC2)CCC3)cc1`, the values for the inhibition in experiment [1], in experiment [2] and in experiment [3] were 1.1%, 0.59% and -0.85%, respectively.

Regarding `CN1CCN(c2ccc(CNc3ccc4ncc(-c5ccc(OC(F)(F)F)cc5)n4n3)cc2)CC1`, the inhibition in experiment [1] was -2.29%; in experiment [2] it was -1.23%; in experiment [3], -1.25%.

In the case of `COc1ccc2nc(-c3cc(-c4ccc(NC(C)=O)cc4)cnc3N)[nH]c2c1`, the inhibition in experiment [1] stood at 3.72%; in experiment [2], 4.61%; in experiment [3], 2.87%.

As to `O=C1CCCC1Sc1nc2ccccc2c(=O)n1-c1ccc(Cl)c(Cl)c1` (stereo not given), the inhibition is 2.33% in experiment [1], 1.97% in experiment [2] and -1.42% in experiment [3].

Take `CCC(CSC1CCCCC1)N(C)CCN(C)C(CC)CSC1CCCCC1` (stereo not given): the inhibition in experiment [1] turned out to be 7.39%; in experiment [2] it was 36.7%; in experiment [3], 4.54%.

As to `CNC(=O)c1cc(S(=O)(=O)N2CCN(c3ccccn3)CC2)c(C)s1`, the inhibition in experiment [1] is -1.34%; in experiment [2], -1.2%; in experiment [3] it was 1.44%.

Turning to `CN1CCCC(CN2CCN(Cc3ccc(-c4ccc(-c5nc6ccccc6[nH]5)s4)cc3)CC2)C1` (stereo not given), the inhibition in experiment [1] was 22.9%; in experiment [2], 34.8%; in experiment [3], 9.58%.

As for `Cc1ccc(F)cc1S(=O)(=O)Nc1cccc(CCN2CCC(N3CCCCC3)CC2)c1`, the values for the inhibition in experiment [1], in experiment [2] and in experiment [3] were 3.52%, 6.1% and 0.55%, respectively.

Turning to `O=S(=O)(Nc1cccc(CCN2CCC(N3CCCCC3)CC2)c1)c1cccc2ccccc12`, the inhibition turned out to be 4.59% in experiment [1], 2.76% in experiment [2] and 3.28% in experiment [3].

In the case of `COc1ccc2nccc([C@@H](O)CN3CCC(NC(=O)c4ccc(-c5ccc(C#N)cc5)cc4)CC3)c2c1`, the inhibition in experiment [1] came out at 1.89%; in experiment [2] it was 1.64%; in experiment [3] it was 3.25%.

As for `COc1ccc2nccc([C@@H](O)CN3CCC(NCc4cc5ccccc5o4)CC3)c2c1`, the inhibition turned out to be 10.1% in experiment [1], 15.3% in experiment [2] and 5.59% in experiment [3].

In the case of `O=C(c1ccccc1)N1CCC(CN2CCOC(c3ccccc3)(c3ccccc3)C2)CC1`, the inhibition is 3.71% in experiment [1], 3.92% in experiment [2] and 2.8% in experiment [3].

Consider `C[C@H](NC(=O)c1c(CN2CCC(NC(=O)CC(C)(C)C)CC2)c(-c2cccs2)nc2ccccc12)C1CCCCC1`, for which the figures for the inhibition in experiment [1], in experiment [2] and in experiment [3] were 2.07%, 1.16% and 0.4%, respectively.

With `COc1ccc2nccc([C@@H](O)CN3CCC(NCCOc4cc(C(F)(F)F)ccc4F)CC3)c2c1`, the inhibition in experiment [1] stood at 21.5%; in experiment [2], 33.3%; in experiment [3] it was 14.4%.

With `Cc1cc(-c2nc3ccc(N4CCN(C)CC4)cc3[nH]2)nn1Cc1cc(Cl)ccc1OCC(C)C`, the inhibition came to 1% in experiment [1], 1.76% in experiment [2] and 0.44% in experiment [3].

With `Cc1ccc(Nc2nccc(NCC(O)c3cccc(F)c3)n2)cc1` (stereo not given), the values for the inhibition in experiment [1], in experiment [2] and in experiment [3] were 0.93%, 1.15% and -0.59%, respectively.

As for `CC(C)c1ccc(NC(=O)Nc2ccc(Cn3ncc(N4CCCNCC4)c(Cl)c3=O)cc2)cc1`, the results for the inhibition in experiment [1], in experiment [2] and in experiment [3] were 1.52%, 1.29% and -0.56%, respectively.

`NC1CCN(Cc2ccc(-c3ccc(-c4nc5cc(F)ccc5[nH]4)s3)cc2)C1` (stereo not given): the inhibition in experiment [1] is 0.37%; in experiment [2], 4.62%; in experiment [3], 5.81%.

Consider `O=C(NCCCN1CCOCC1)c1ccc(-c2cccc(NC(=O)c3ccc(Cl)c(Cl)c3)c2)cc1`, for which the inhibition was 2.04% in experiment [1], 1.79% in experiment [2] and -0.88% in experiment [3].

Take `CO/C(=C\C=C\c1cc2cc(Cl)c(Cl)cc2[nH]1)C(=O)NCCCN1CCCC[C@@H]1C`: the inhibition was 3.54% in experiment [1], 2.51% in experiment [2] and -0.72% in experiment [3].
